Screening data as filed in PubChem.
Shown are actives, neighbours in structure and some others; about 2.2% of the full set was active somewhere.
APP 5UTR inh: inhibitors of APP translation via 5'UTR reporter, primary screen, APP 5'UTR luciferase, SH-SY5Y cells. AID 1285, 2008. SH-SY5Y APP 5'UTR-luciferase reporter, luminescence. 0.82% of 190,000 active. inhibition, % at 2 µM;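 active = inhibition above a set limit, derived from the sample mean plus 3 SD, cut at about 45% in these data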
aSyn 5UTR inh: MLPCN primary screen, SNCA 5' untranslated region. alpha-synuclein 5'UTR reporter, inhibitor activity. inhibition, % (tested at 7.5 µM). 0.82% of 300,000 active. AID 1813, 2009; in the data active = inhibition above about 60%;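 note: H4 neuroglioblastoma cells stably carrying SNCA 5'UTR luciferase fusion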
BaF3 tox: parental Ba/F3 cell viability inhibition, counter-screen for JAK2V617F inhibitor project, murine pro-B, CellTiter-Glo luminescence | inhibition, % at 5.6 µM | CellTiter-Glo ATP luminescence | 1.1% of 220,000 active;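 active = inhibition above a per-campaign cutoff, the mean inhibition of all tested compounds plus 3 SD, cut at about 27% in these data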
KLF5 inhibitor: KLF5 expression inhibitors, primary screen, DLD-1 cells, luminescence; DLD-1 KLF5 promoter-luciferase reporter; inhibition, % at 5 µM; 0.23% of 290,000 active; AID 1700, 2009;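 active = inhibition above a per-plate limit of that plate's mean compound inhibition plus 3 SD, cut at about 60% in these data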;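 note: higher means less KLF5 promoter-driven luciferase light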
IEC-6 cytotox: cytotoxicity in IEC-6 intestinal epithelial cells, primary screen, cytotoxicity control for KLF5 inhibitor project, cell-based, luminescence; IEC-6 cytotoxicity, luminescence viability; 0.78% of 290,000 active; inhibition, % at 5 µM; AID 1825, 2009
Ba/F3 V617F tox: reduced viability of JAK2V617F-dependent Ba/F3 cells, primary screen, JAK2V617F inhibitor project, cell-based, Ba/F3 EpoR-JAK2V617F, luminescence; ATP luminescence; inhibition, % at 5.6 µM; 1.1% of 220,000 active;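 active = inhibition above the campaign mean plus 3 SD over all tested compounds, cut at about 24% in these data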;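 note: cytokine-independent growth of Ba/F3 cells driven by EpoR plus mutant JAK2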
IEC-6 tox confirm: cytotoxic compounds in IEC-6 epithelial cells, confirmation, cytotoxicity control, cell-based, luminescence; shares compounds with IEC-6 cytotox; IEC-6 rat intestinal epithelial viability; inhibition, % at 5 µM; 63% of 1,900 active; AID 1907, 2009
Each line names hits and unclear results; the compound was inactive in the other large screens (follow-up assays come after a bar, where shown). Cut-off read from the data, not from the text of the source, unless noted: active = inhibition above about 22%; inactive = the rest.

CCCCCC(=O)N[C@@H](c1ccccc1)[C@@H](O)C(=O)O[C@H]1C[C@@]2(O)[C@@H](OC(=O)c3ccccc3)C3[C@](C)(C(=O)[C@H](O)C(=C1C)C2(C)C)[C@@H](OC1OCC(O)C(O)C1O)C[C@H]1OC[C@@]31OC(C)=O (stereo partly drawn)	IEC-6 cytotox 68 (no result: APP 5UTR inh, BaF3 tox, Ba/F3 V617F tox) | IEC-6 tox confirm 54
CC/C(=C\C=C\[C@@H]1C=C[C@@H]2CCC[C@H]2[C@@H]1C(=O)c1ccc[nH]1)[C@@H]1O[C@@H]([C@@H](C)C(=O)O)CC[C@@H]1C	BaF3 tox 31, IEC-6 cytotox 39, Ba/F3 V617F tox 55 | IEC-6 tox confirm 33
Cc1oc(-c2ccccc2Cl)nc1CN1C(=O)CN=C(c2ccccc2)c2ccccc21	none
COC(=O)Cn1cc(/C=C2\C(=O)NC(=O)N(c3ccccc3)C2=O)c2ccccc21	none (no result: APP 5UTR inh, BaF3 tox, Ba/F3 V617F tox)
Cc1cccc(-n2c(O)c(/C=C3/C(c4ccccc4)=Nc4ccccc43)c(=O)[nH]c2=O)c1	BaF3 tox 74, IEC-6 cytotox 70, Ba/F3 V617F tox 82 (no result: APP 5UTR inh) | IEC-6 tox confirm 58
COc1ccc(OC(=O)N(C)C)c(CN(C)C)c1	none
Cc1cccc(-n2c(O)c(/C=C/C=Nc3ccccc3)c(=O)[nH]c2=O)c1	none
CN1C2CCC1/C(=C/c1ccccn1)C(=O)/C2=C\c1ccccn1	APP 5UTR inh 95, BaF3 tox 103, IEC-6 cytotox 59, Ba/F3 V617F tox 100 (no result: aSyn 5UTR inh) | IEC-6 tox confirm 95
COC(=O)C[C@]1(C(=O)OC)CN(C#N)N(c2ccc(Cl)cc2)C12c1ccccc1-c1ccccc12	APP 5UTR inh 96, aSyn 5UTR inh 96, BaF3 tox 97, IEC-6 cytotox 101, Ba/F3 V617F tox 98 | IEC-6 tox confirm 93
COc1ccc(C2=CC(c3ccc(OC)c(OC)c3)c3c(c4ccccc4oc3=O)O2)cc1OC (stereo not drawn)	IEC-6 cytotox 28 (no result: APP 5UTR inh) | IEC-6 tox confirm inactive
O=c1c2ccccc2nc(/C=C/c2ccc(O)c(O)c2)n1-c1ccccc1	none (no result: APP 5UTR inh, BaF3 tox, Ba/F3 V617F tox)
C[C@@]1(CO)[C@H](O)CC[C@@]2(C)[C@H]1CC[C@H]1C[C@@H]3C[C@@]12CC[C@]3(O)CO	APP 5UTR inh 83, aSyn 5UTR inh 73, BaF3 tox 91, IEC-6 cytotox 87, Ba/F3 V617F tox 99 | IEC-6 tox confirm 80
COc1cc(C[C@@H](C)N)c(OC)cc1I	none (no result: APP 5UTR inh, BaF3 tox, KLF5 inhibitor, IEC-6 cytotox, Ba/F3 V617F tox)
COC(=O)C1C(OC(=O)c2ccccc2)CC2CCC1N2C (stereo not drawn)	none
C=CCn1c(O)c(C(C)=NCc2cc(OC)cc(OC)c2)c(=O)[nH]c1=O	BaF3 tox 28, IEC-6 cytotox 28, Ba/F3 V617F tox 45 | IEC-6 tox confirm 34
CCCCn1c(=O)c(C(=O)Nc2ccsc2C(=O)OC)c(O)c2ccccc21	none
C=CCn1c(O)c(C(C)=NCc2cccnc2)c(=O)[nH]c1=O	none
CC(=O)O[C@@]12CO[C@@H]1C[C@H](OC1OCC(O)C(O)C1O)[C@@]1(C)C(=O)[C@H](O)C3=C(C)[C@@H](OC(=O)[C@H](O)[C@@H](NC(=O)c4ccccc4)c4ccccc4)C[C@@](O)([C@@H](OC(=O)c4ccccc4)C12)C3(C)C (stereo partly drawn)	IEC-6 cytotox 57 (no result: APP 5UTR inh, BaF3 tox, Ba/F3 V617F tox) | IEC-6 tox confirm 46
CCN(CC)S(=O)(=O)c1cccc(N=Nc2c(O)n(CC)c(=S)n(CC)c2=O)c1	none (no result: APP 5UTR inh)
Cc1ccccc1-n1c(/C=C/c2ccccn2)nc2ccccc2c1=O	none (no result: APP 5UTR inh)
